Source: PubChem BioAssay (Tox21)
Records with an inconclusive call do not appear. Activity calls are given as the source filed them. Unless noted, calls come from the whole dose curve; as a rule, active = well fitted curve in the direction sought with a large enough effect in the repeat runs; inconclusive = weak or mixed curves; inactive = no such curve, though single readings can be large; an effect the other way counts as inactive or inconclusive.

Legend:
[1] = target: Progesterone receptor (Homo sapiens) (UniProt P06401); test: qHTS assay to identify small molecule agonists of the progesterone receptor (PR) signaling pathway (AID 1346784; calls by dose curve; note: nearly all actives have a fitted effect of over 30% in size)
Progesterone receptor (Homo sapiens), sequence (P06401 whole entry, looked up): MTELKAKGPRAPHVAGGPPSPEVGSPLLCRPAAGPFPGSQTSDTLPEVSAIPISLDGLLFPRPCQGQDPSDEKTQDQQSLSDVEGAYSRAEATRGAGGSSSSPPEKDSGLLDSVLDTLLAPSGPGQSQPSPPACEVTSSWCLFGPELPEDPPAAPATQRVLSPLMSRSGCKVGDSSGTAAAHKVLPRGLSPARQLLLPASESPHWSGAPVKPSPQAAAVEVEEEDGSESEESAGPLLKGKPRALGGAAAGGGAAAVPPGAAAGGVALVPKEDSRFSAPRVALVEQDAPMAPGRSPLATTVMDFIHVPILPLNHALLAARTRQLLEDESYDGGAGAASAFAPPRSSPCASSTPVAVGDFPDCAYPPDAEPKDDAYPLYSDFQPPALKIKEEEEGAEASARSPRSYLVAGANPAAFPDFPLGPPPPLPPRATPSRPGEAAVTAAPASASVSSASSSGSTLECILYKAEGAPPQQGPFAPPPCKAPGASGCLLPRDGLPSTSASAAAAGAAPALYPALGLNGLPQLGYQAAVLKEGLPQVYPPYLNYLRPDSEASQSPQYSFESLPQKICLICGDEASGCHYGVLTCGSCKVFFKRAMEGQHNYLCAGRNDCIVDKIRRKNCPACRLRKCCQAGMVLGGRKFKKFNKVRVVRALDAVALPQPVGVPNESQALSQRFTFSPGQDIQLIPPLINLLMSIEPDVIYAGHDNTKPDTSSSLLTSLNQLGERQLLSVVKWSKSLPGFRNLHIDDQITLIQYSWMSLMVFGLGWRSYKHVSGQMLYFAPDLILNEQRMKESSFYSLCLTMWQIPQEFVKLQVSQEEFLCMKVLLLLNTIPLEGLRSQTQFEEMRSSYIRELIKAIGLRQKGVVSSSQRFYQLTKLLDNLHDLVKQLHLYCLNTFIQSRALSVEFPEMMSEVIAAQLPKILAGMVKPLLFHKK
Method in brief: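 Cells (PR-UAS-bla HEK 293T, GripTite) were plated in assay medium containing 2% charcoal-stripped FBS and incubated 6 hr. Test compounds in DMSO were added for 16 hr at 37C. FRET substrate was then loaded for 2 hr at room temperature before fluorescence reading.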

[2] = qHTS assay to identify small molecule antagonists of the TGF-beta/Smad signaling pathway - cell viability counter screen (AID 1346824); note: nearly all actives have a fitted effect of over 50% in size; note: potency is the fitted concentration of half-maximal effect
Method in brief: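 SBE-bla HEK 293T cells, incubated overnight, then compound plus 0.25 ng/mL TGF-beta1 (stock added) for 5 hr at 37 C. Viability was read in the same wells by CellTiter-Glo luminescence after 30 min at room temperature.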

[3] = qHTS assay to identify small molecule agonists of the TGF-beta/Smad signaling pathway - cell viability counter screen (AID 1346829); note: nearly all actives have a fitted effect of over 45% in size; note: potency is the fitted concentration of half-maximal effect
Method in brief: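 Tox21 qHTS format: SBE-bla HEK 293T cells treated with DMSO-dissolved compounds for 5 hr; CellTiter-Glo luminescence after 30 min at room temperature.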

[4] = target: Thyrotropin-releasing hormone receptor (Homo sapiens) (UniProt P34981); test: qHTS assay to identify small molecule antagonists of the thyrotropin-releasing hormone receptor (TRHR) signaling pathway (AID 1346877; active = well fitted inhibition curve with a large enough effect in the repeat runs, not every such curve was filed as active; note: series mostly up to about 51 µM)
Thyrotropin-releasing hormone receptor (Homo sapiens), sequence (P34981 whole entry, looked up): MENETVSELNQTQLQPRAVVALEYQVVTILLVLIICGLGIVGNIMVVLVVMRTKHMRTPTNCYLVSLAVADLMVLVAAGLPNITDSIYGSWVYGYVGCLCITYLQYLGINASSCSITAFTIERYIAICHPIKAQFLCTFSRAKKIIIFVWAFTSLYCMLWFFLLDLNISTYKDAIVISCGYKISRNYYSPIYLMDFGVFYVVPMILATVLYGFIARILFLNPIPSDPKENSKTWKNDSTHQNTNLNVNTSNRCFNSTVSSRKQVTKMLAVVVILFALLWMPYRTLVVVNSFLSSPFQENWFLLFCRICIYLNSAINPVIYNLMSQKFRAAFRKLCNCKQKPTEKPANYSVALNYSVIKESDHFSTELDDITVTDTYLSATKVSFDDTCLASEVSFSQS
Method in brief: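 Antagonism is measured as suppression of the calcium response to 1 nM TRH in TRHR-HEK293 cells that have been dye-loaded for 2 h at 37 °C after overnight plating. Each compound is tested at 15 concentrations in triplicate.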

[5] = target: Thyrotropin-releasing hormone receptor (Homo sapiens) (UniProt P34981); test: qHTS assay to identify small molecule agonists of the thyrotropin-releasing hormone receptor (TRHR) signaling pathway (AID 1346891; calls by dose curve;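 note: HEK293 cells expressing TRHR with calcium dye readout; series mostly up to about 58 µM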)
Method in brief: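 Cells: TRHR-Hek293, seeded and incubated 18 h. Dye loading: 2 h at 37 °C. Compound added from DMSO stock by pin tool. Read-out: kinetic calcium fluorescence over 3 min.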

[6] = Caspase-3/7 induction in HepG2 cells by small molecules, qHTS assay (AID 1346978); note: nearly all actives have a fitted effect of over 15% in size
Method in brief: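 Wild-type HepG2 cells, 2,000/well, settled 5 hr at 37 C and 5% CO2, then compound-treated for 17 hr; caspase-3/7 activity read by luminescent Caspase-Glo 3/7 after 30 min at room temperature.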

[7] = Caspase-3/7 induction in CHO-K1 cells by small molecules, qHTS assay (AID 1346980); note: nearly all actives have a fitted effect of over 15% in size
Method in brief: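 Wild-type CHO-K1 cells exposed to compounds for 17hr at 37 C, 5% CO2. Caspase-3/7 activity then measured by Caspase-Glo 3/7 luminescence after 30min at room temperature.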

[8] = Caspase-3/7 induction in HepG2 cells by small molecules, qHTS cell viability counter screen (AID 1346981); note: nearly all actives have a fitted effect of over 30% in size; note: potency is the fitted concentration of half-maximal effect
Method in brief: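 Cell viability is measured as a cytotoxicity counter screen alongside the Caspase-Glo 3/7 readout in identical wells. Wild-type HepG2 cells are treated with test compounds for 16 hr at 37 C before CellTiter-Fluor addition and a 1-hr incubation.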

[9] = target: Nuclear receptor subfamily 1 group I member 2 (Homo sapiens) (UniProt O75469); test: Human pregnane X receptor (PXR) small molecule agonists, qHTS assay (AID 1346982); note: nearly all actives have a fitted effect of over 35% in size; note: potency is the fitted concentration of half-maximal effect
Nuclear receptor subfamily 1 group I member 2 (Homo sapiens), sequence (O75469 whole entry, looked up): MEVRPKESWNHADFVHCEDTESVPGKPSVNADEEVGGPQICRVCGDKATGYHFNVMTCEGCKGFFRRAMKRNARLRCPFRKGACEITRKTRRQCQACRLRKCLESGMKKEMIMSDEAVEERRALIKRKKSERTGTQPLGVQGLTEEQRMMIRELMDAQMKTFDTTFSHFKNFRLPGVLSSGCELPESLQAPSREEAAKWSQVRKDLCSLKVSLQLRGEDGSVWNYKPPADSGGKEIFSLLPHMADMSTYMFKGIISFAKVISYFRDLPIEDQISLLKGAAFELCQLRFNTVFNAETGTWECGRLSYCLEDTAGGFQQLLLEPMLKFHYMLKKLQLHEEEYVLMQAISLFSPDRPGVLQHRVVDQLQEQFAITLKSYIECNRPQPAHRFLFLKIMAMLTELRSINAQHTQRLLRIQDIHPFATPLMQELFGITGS
Method in brief: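 Cells: HepG2 stably carrying PXR-Luc. Medium held 5% charcoal-stripped FBS. Compounds in DMSO added after 5 hr plating, incubated 24 hr, then luminescence quantified with ONE-Glo.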

[10] = target: Cytochrome P450 2D6 (Homo sapiens) (UniProt P10635); test: Cytochrome P450 Family 2 Subfamily D Member 6 (CYP2D6) small molecule antagonists: luciferase reporter qHTS assay (AID 1671196); note: nearly all actives have a fitted effect of over 50% in size; note: potency is the fitted concentration of half-maximal effect
Cytochrome P450 2D6 (Homo sapiens), sequence (P10635 whole entry, looked up): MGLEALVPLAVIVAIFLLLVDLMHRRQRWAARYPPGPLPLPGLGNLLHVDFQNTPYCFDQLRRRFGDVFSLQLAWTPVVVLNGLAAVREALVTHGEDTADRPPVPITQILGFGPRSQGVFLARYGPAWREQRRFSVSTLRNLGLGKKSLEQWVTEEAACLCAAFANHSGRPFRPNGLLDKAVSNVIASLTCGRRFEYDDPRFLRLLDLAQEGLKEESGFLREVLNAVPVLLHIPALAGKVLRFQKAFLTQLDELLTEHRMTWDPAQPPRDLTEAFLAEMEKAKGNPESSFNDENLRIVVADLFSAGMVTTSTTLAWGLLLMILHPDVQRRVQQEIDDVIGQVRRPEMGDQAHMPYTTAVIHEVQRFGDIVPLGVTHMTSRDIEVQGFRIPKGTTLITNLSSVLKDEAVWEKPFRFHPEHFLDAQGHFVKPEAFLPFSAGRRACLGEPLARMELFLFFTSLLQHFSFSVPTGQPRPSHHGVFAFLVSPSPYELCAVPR
Method in brief: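 Enzyme and proluciferin substrate were first combined with test chemical for 10 min at room temperature. Adding NADPH regeneration solution started a 1 h reaction, stopped with luciferin detection reagent and read by luminescence 20 min later.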

[11] = target: Cytochrome P450 2C19 (Homo sapiens) (UniProt P33261); test: Cytochrome P450 Family 2 Subfamily C Member 19 (CYP2C19) small molecule antagonists: luciferase reporter qHTS assay (AID 1671197); note: nearly all actives have a fitted effect of over 65% in size; note: potency is the fitted concentration of half-maximal effect
Cytochrome P450 2C19 (Homo sapiens), sequence (P33261 whole entry, looked up): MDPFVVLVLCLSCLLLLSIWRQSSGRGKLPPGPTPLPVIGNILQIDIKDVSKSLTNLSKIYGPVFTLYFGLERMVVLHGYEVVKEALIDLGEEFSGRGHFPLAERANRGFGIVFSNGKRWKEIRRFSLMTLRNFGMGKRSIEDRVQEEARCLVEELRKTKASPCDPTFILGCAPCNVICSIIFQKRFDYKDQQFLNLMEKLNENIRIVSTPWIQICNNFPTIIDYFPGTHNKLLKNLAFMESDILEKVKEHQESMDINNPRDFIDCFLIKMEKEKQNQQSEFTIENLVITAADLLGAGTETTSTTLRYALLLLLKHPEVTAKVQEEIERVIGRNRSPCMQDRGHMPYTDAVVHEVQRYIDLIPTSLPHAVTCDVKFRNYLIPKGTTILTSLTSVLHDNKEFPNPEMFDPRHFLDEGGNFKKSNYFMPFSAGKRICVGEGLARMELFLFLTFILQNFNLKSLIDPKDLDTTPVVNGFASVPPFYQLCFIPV
Method in brief: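 Relative luminescence units recorded 20 min after the detection reagent stopped a 1 h, 37C CYP2C19 reaction on proluciferin substrate, which was started by NADPH regeneration following 10 min room-temperature compound preincubation; ketoconazole positive control.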

[12] = qHTS assay to identify small molecule antagonists of the progesterone receptor (PR) signaling pathway - cell viability counter screen (AID 1346798); note: series mostly up to about 92 µM; nearly all actives have a fitted effect of over 50% in size
Method in brief: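 Counter screen for cytotoxicity: viability of PR-UAS-bla HEK293T cells was measured with CellTiter-Glo luminescence following 16 hr compound exposure in the presence of R5020.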

[13] = qHTS assay to identify small molecule agonists of the progesterone receptor (PR) signaling pathway - cell viability counter screen (AID 1346799; calls by dose curve; note: nearly all actives have a fitted effect of over 45% in size)
Method in brief: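 Cells (PR-UAS-bla HEK293T) are plated at 3,000/well in 2% charcoal-stripped FBS medium, rested 6 hr, dosed and incubated 16 hr at 37C. CellTiter-Glo is then added and luminescence measured after 30 min at room temperature.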

[14] = qHTS assay to identify small molecule agonists of the TGF-beta/Smad signaling pathway (AID 1346859; active = well fitted activation curve with a large enough effect in the signal ratio in the repeat runs, not every such curve was filed as active; the % refers to the signal ratio; note: series mostly up to about 77 µM)
Method in brief: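 Reporter line: HEK 293T with stably integrated SBE-controlled beta-lactamase. Compound exposure lasts 5 hr at 37 C and 5% CO2; substrate loading follows for 2 hr at room temperature, with emission read at 460 and 530 nm.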

[15] = Human pregnane X receptor (PXR) small molecule agonists, qHTS cell viability counter screen (AID 1346977); note: nearly all actives have a fitted effect of over 50% in size; note: potency is the fitted concentration of half-maximal effect
Method in brief: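 Cytotoxicity counter screen run in the same wells as the PXR luciferase assay, using PXR-Luc HepG2 cells in charcoal-stripped serum medium. Viability: CellTiter-Fluor fluorescence after 24hr compound treatment.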

[16] = Caspase-3/7 induction in CHO-K1 cells by small molecules, qHTS cell viability counter screen (AID 1346979); note: nearly all actives have a fitted effect of over 35% in size; note: potency is the fitted concentration of half-maximal effect
Method in brief: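 Cytotoxicity counter screen run in parallel with the caspase-3/7 assay: CHO-K1 cells, 16hr compound treatment at 37C, then CellTiter-Fluor for 1hr before fluorescence reading.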

[17] = target: Nuclear receptor subfamily 1 group I member 2 (Homo sapiens) (UniProt O75469); test: Human pregnane X receptor (PXR) activation by small molecules, qHTS assay (AID 1346985); note: potency is the fitted concentration of half-maximal effect; nearly all actives have a fitted effect of over 40% in size
Method in brief: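 DPX-2 cells (HepG2 co-transfected with a PXR response element and a CYP3A4-promoter luciferase construct) were seeded at 2,000 per well, rested 5 hr at 37C, then exposed to DMSO-dissolved compounds for 24 hr. Activation was read as luciferase luminescence.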

Measured: Potency

O=C1CCc2cc(OCCCCc3nnnn3C3CCCCC3)ccc2N1
active: [9] 13.3 µM
not listed: [12] | [13] | [14] | [15] | [16] | [17]
inactive: all other assays above

Nc1nc(-c2ccccc2)cs1
active: [9] 27.2 µM | [10] 12.6 µM
not listed: [2] | [11] | [17]
inactive: all other assays above

Clc1ccnc(Cl)n1
not listed: [11] | [12] | [17]
inactive: all other assays above

CC(C)=CCC1=C(O)c2ccccc2C(=O)C1=O
active: [15] 60.8 µM | [16] 30.5 µM | [9] 19.2 µM | [10] 44.6 µM | [11] 28.1 µM
not listed: [8] | [12] | [13] | [17]
inactive: all other assays above

CCOC(=O)c1ccc(C2CCC(NC[C@H](O)COc3ccc(O)c(NS(C)(=O)=O)c3)CC2)cc1 (some centres undefined)
active: [15] 56.4 µM | [10] 58.4 µM
inactive: [1] | [13] | [2] | [7] | [9]

C=C(C)C(=O)OCCCCCCCCCC
inactive: [1] | [2] | [14] | [4] | [5] | [7] | [10]
active: [15] 48.9 µM | [16] 54.9 µM | [9] 30.9 µM | [11] 56.8 µM

O=C(O)c1cc(O)c2ccccc2c1O
active: [2] 4.9 µM | [3] 3.09 µM | [15] 7.7 µM | [16] 6.11 µM | [8] 9.69 µM | [9] 1.93 µM | [10] 35.6 µM | [11] 7.1 µM
inactive: [1] | [12] | [13] | [4] | [5] | [6] | [7]

COC(=O)Nc1nc2ccc(C(=O)c3ccccc3)cc2[nH]1
active: [16] 8.41 µM | [9] 4.22 µM | [17] 5.01 µM
not listed: [12] | [13] | [14]
inactive: all other assays above
